Data published in PubChem BioAssay (Tox21).
Inconclusive results are not listed. The source made the active and inactive calls. Unless noted, calls follow the shape of the dose curve; as a rule, active = well fitted curve in the direction sought with a large enough effect in the repeat runs; inconclusive = weak or mixed curves; inactive = no such curve, though single readings can be large; an effect the other way counts as inactive or inconclusive.

What was measured:
[1] = qHTS assay to identify small molecule agonists of the TGF-beta/Smad signaling pathway - cell viability counter screen (AID 1346829); details: SBE-bla HEK293T viability, CellTiter-Glo luminescence, 5 h; series mostly up to 76.8 µM; also: top concentration of the series differs between compounds; nearly all actives have a fitted effect of over 45% in size
Summary of the method: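 Compound-treated SBE-bla HEK 293T cells (5 hr, 37 C) were assessed for viability with CellTiter-Glo in parallel with the reporter read.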

[2] = qHTS assay to identify small molecule agonists of the TGF-beta/Smad signaling pathway (AID 1346859; active = well fitted activation curve with a large enough effect in the signal ratio in the repeat runs, not every such curve was filed as active; the % refers to the signal ratio); details: SBE-bla HEK293T, TGF-beta/Smad beta-lactamase reporter, 5 h; series mostly up to 76.8 µM
Summary of the method: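 Each well held 4,000 SBE-bla HEK 293T cells incubated overnight before compound addition; 5 hr later the cleavable FRET substrate went on for 2 hr at room temperature, and fluorescence was read at two emissions.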

[3] = biological target: Thyrotropin-releasing hormone receptor (Homo sapiens) (UniProt P34981); assay: qHTS assay to identify small molecule agonists of the thyrotropin-releasing hormone receptor (TRHR) signaling pathway (AID 1346891; calls by dose curve); details: TRHR-HEK293 calcium fluorescence, agonist mode; series mostly up to 57.6 µM
Thyrotropin-releasing hormone receptor (Homo sapiens), sequence (P34981 whole entry, looked up): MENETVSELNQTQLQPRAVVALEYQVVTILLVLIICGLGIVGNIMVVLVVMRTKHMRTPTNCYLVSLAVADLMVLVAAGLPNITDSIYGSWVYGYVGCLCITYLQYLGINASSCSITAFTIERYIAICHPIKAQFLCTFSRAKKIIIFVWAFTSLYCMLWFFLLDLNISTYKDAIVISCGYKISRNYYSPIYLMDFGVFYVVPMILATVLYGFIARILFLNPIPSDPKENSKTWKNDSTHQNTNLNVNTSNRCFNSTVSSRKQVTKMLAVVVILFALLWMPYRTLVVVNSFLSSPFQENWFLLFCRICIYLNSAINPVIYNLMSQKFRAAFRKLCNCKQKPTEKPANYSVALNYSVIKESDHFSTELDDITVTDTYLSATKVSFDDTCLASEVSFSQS
Summary of the method: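 Screening of agonists relied on calcium signalling in HEK293 cells expressing human TRHR: dye loading 2 h at 37 °C preceded compound addition and a 3-min fluorescence time course.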

[4] = Human pregnane X receptor (PXR) small molecule agonists, qHTS cell viability counter screen (AID 1346977); details: PXR-Luc HepG2 viability, CellTiter-Fluor, 24 h; series mostly up to 92.4 µM; also: nearly all actives have a fitted effect of over 50% in size
Summary of the method: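 Tox21 qHTS format; PXR-Luc HepG2, 2,000/well, charcoal-stripped FBS 5%. Cpd exposure 24hr. Read: CellTiter-Fluor fluorescence, multiplexed with luciferase.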

[5] = Caspase-3/7 induction in HepG2 cells by small molecules, qHTS assay (AID 1346978); details: HepG2 caspase-3/7 activation, Caspase-Glo luminescence, 17 h; series mostly up to 92.4 µM; also: nearly all actives have a fitted effect of over 15% in size
Summary of the method: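 Caspase-3/7 induction was measured by Caspase-Glo 3/7 luminescence (30 min, room temperature) after a 17 hr compound exposure of wild-type HepG2 cells seeded at 2,000 per well and pre-incubated 5 hr.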

[6] = Caspase-3/7 induction in CHO-K1 cells by small molecules, qHTS cell viability counter screen (AID 1346979); details: CellTiter-Fluor fluorescence, 17 h; series mostly up to 92.4 µM; also: nearly all actives have a fitted effect of over 35% in size
Summary of the method: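 CellTiter-Fluor viability check, qHTS format: wild-type CHO-K1, 16hr compound treatment, 1hr reagent incubation, fluorescence read.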

[7] = Caspase-3/7 induction in CHO-K1 cells by small molecules, qHTS assay (AID 1346980); details: CHO-K1 caspase-3/7 induction, Caspase-Glo luminescence, 17 h; series mostly up to 92.4 µM; also: nearly all actives have a fitted effect of over 15% in size
Summary of the method: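 Luminescent Caspase-Glo 3/7 read (30min, room temperature) quantified apoptosis induction. Cells were wild-type CHO-K1, treated with compound for 17hr at 37 C and 5% CO2.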

[8] = Caspase-3/7 induction in HepG2 cells by small molecules, qHTS cell viability counter screen (AID 1346981); details: CellTiter-Fluor fluorescence, 17 h; series mostly up to 92.4 µM; also: nearly all actives have a fitted effect of over 30% in size
Summary of the method: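 In this quantitative HTS counter screen, compounds delivered in DMSO were left on unmodified HepG2 cells for 16 hr at 37 C. Viability was then determined fluorometrically with CellTiter-Fluor, in parallel with caspase-3/7 induction in the same wells.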

[9] = biological target: Cytochrome P450 2D6 (Homo sapiens) (UniProt P10635); assay: Cytochrome P450 Family 2 Subfamily D Member 6 (CYP2D6) small molecule antagonists: luciferase reporter qHTS assay (AID 1671196); details: P450-Glo CYP2D6 enzyme assay, luciferin luminescence, 1 h; series mostly up to 115 µM; also: nearly all actives have a fitted effect of over 50% in size; also: potency is read from the fitted curve at half-maximal effect
Cytochrome P450 2D6 (Homo sapiens), sequence (P10635 whole entry, looked up): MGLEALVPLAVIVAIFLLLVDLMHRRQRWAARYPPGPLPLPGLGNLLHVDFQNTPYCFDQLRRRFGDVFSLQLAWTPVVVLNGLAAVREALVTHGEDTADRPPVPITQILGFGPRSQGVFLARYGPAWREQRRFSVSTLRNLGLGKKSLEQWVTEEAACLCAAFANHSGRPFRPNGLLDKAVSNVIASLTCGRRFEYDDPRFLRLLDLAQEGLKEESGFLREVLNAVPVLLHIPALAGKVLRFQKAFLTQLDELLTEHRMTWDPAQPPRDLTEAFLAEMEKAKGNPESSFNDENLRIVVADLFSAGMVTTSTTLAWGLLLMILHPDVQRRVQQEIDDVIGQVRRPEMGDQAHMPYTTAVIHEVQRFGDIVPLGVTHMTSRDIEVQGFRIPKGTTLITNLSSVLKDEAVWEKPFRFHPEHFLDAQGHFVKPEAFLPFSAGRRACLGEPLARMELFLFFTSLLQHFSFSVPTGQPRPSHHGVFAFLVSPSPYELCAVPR
Summary of the method: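 Test chemicals meet CYP2D6 plus proluciferin substrate (10 min, RT); NADPH regenerating solution then drives turnover for 1 h. Detection reagent halts the reaction; luminescence measured after 20 min.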

[10] = biological target: Cytochrome P450 2C19 (Homo sapiens) (UniProt P33261); assay: Cytochrome P450 Family 2 Subfamily C Member 19 (CYP2C19) small molecule antagonists: luciferase reporter qHTS assay (AID 1671197); details: P450-Glo CYP2C19 enzyme, luciferin luminescence, 1 h; series mostly up to 115 µM; also: nearly all actives have a fitted effect of over 65% in size; also: potency is read from the fitted curve at half-maximal effect
Cytochrome P450 2C19 (Homo sapiens), sequence (P33261 whole entry, looked up): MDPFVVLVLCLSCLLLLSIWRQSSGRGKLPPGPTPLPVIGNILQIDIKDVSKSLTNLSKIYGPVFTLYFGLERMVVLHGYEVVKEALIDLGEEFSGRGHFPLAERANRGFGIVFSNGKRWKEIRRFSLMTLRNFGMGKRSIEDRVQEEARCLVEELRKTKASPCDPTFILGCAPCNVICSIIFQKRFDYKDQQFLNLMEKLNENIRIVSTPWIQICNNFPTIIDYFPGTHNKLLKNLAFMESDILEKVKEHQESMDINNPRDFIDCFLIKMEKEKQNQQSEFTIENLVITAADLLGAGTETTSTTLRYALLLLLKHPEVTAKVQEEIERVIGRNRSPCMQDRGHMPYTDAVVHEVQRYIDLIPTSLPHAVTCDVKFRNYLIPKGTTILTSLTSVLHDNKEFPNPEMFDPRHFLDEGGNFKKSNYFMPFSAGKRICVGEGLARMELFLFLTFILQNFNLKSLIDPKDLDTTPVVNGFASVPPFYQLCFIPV
Summary of the method: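 P450-Glo CYP2C19 screening system; proluciferin substrate; DMSO compound stocks; 10 min RT preincubation; NADPH regeneration, 1 h at 37C; luciferin detection reagent, 20 min RT; luminescence as RLU.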

[11] = biological target: Cytochrome P450 2C9 (Homo sapiens) (UniProt P11712); assay: Cytochrome P450 Family 2 Subfamily C Member 9 (CYP2C9) small molecule antagonists: luciferase reporter qHTS assay (AID 1671198); details: P450-Glo CYP2C9 enzyme assay, luciferin luminescence; series mostly up to 115 µM; also: nearly all actives have a fitted effect of over 50% in size; also: potency is read from the fitted curve at half-maximal effect
Cytochrome P450 2C9 (Homo sapiens), sequence (P11712 whole entry, looked up): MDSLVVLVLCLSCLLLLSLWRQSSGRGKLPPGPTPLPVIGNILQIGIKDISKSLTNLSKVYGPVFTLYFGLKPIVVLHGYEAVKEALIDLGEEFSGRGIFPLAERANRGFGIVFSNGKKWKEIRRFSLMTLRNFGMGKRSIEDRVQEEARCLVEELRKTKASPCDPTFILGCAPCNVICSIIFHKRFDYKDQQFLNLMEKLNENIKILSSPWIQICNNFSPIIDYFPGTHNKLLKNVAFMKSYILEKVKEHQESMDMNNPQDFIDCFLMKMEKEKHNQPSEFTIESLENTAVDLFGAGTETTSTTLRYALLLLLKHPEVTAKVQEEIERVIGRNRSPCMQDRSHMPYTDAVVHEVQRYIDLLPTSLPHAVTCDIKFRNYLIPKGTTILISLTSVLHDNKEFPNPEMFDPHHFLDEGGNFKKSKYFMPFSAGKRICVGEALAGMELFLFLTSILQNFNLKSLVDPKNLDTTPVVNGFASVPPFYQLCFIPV
Summary of the method: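 Enzyme-substrate mix preincubated with compound 10 min at room temperature; reaction started with NADPH regeneration solution, 1 h 37C. Luminescent luciferin product read after 20 min detection reagent.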

[12] = biological target: Cytochrome P450 1A2 (Homo sapiens) (UniProt P05177); assay: Cytochrome P450 Family 1 Subfamily A Member 2 (CYP1A2) small molecule antagonists: luciferase reporter qHTS assay (AID 1671199); details: P450-Glo CYP1A2 enzyme, luciferin luminescence, 1 h; series mostly up to 115 µM; also: nearly all actives have a fitted effect of over 50% in size; also: potency is read from the fitted curve at half-maximal effect
Cytochrome P450 1A2 (Homo sapiens), sequence (P05177 whole entry, looked up): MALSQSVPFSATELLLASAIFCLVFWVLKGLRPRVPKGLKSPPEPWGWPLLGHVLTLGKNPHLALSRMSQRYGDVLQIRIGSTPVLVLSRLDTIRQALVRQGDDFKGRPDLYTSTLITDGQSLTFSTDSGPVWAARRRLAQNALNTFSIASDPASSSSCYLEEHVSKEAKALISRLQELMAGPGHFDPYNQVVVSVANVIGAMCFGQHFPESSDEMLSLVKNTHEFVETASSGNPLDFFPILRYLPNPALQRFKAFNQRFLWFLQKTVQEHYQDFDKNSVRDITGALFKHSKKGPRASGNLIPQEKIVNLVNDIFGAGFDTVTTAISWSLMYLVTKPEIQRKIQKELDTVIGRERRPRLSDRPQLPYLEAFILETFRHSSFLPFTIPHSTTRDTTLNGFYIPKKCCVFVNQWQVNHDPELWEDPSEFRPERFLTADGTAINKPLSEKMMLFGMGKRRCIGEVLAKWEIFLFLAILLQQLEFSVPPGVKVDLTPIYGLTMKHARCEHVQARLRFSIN
Summary of the method: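 Steps: enzyme-substrate mix dispensed; test compounds and furafylline control pinned in; 10 min room temperature; NADPH regeneration solution added, 1 h; reaction stopped with luciferin detection reagent; luminescence read after 20 min.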

[13] = biological target: Voltage-gated inwardly rectifying potassium channel KCNH2 (Homo sapiens) (UniProt Q12809); assay: Human Ether-a-go-go-Related Gene (hERG) channel small molecule antagonists: fluorescence cell-based qHTS assay (AID 1671200); details: hERG-U2OS cells, FluxOR thallium flux fluorescence; series mostly up to 76.8 µM
Voltage-gated inwardly rectifying potassium channel KCNH2 (Homo sapiens), sequence (Q12809 whole entry, looked up): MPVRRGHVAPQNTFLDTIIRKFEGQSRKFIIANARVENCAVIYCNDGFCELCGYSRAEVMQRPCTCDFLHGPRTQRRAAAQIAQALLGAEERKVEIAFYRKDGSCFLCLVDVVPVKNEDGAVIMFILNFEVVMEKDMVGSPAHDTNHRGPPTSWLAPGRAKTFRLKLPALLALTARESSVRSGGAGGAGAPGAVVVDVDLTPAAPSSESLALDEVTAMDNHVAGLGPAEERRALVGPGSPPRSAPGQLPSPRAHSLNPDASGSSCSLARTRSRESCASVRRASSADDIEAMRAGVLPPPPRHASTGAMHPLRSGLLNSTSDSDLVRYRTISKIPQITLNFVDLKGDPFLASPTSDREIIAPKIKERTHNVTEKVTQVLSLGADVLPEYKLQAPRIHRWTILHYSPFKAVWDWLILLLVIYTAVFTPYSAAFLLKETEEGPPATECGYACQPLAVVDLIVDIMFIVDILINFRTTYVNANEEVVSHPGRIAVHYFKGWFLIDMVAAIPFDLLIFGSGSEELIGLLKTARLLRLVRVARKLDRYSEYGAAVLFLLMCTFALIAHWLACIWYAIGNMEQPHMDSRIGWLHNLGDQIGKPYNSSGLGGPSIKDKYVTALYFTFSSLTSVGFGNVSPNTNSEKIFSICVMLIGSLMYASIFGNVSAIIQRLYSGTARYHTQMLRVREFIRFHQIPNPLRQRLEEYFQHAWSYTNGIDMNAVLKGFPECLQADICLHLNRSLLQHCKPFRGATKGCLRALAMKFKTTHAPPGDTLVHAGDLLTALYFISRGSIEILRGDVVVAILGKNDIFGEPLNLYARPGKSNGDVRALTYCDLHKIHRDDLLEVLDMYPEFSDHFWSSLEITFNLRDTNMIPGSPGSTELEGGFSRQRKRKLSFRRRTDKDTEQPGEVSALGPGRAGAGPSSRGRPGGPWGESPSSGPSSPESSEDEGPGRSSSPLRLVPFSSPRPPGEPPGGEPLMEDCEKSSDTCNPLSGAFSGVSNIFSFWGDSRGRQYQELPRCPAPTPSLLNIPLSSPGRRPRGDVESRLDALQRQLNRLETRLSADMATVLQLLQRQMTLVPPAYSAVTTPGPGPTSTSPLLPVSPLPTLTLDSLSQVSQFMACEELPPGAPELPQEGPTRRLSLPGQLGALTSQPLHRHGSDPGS
Summary of the method: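 Kinetic two-minute fluorescence traces, sampled at 1 s, were collected following thallium stimulus of U2OS cells (1000 per well) that had been cultured overnight at 37 C and loaded with FluxOR II.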

[14] = biological target: Cytochrome P450 3A4 (Homo sapiens) (UniProt P08684); assay: Cytochrome P450 Family 3 Subfamily A Member 4 (CYP3A4) small molecule antagonists: luciferase reporter qHTS assay (AID 1671201); details: P450-Glo CYP3A4 enzyme, luciferin luminescence, 1 h; series mostly up to 115 µM; also: nearly all actives have a fitted effect of over 50% in size
Cytochrome P450 3A4 (Homo sapiens), sequence (P08684 whole entry, looked up): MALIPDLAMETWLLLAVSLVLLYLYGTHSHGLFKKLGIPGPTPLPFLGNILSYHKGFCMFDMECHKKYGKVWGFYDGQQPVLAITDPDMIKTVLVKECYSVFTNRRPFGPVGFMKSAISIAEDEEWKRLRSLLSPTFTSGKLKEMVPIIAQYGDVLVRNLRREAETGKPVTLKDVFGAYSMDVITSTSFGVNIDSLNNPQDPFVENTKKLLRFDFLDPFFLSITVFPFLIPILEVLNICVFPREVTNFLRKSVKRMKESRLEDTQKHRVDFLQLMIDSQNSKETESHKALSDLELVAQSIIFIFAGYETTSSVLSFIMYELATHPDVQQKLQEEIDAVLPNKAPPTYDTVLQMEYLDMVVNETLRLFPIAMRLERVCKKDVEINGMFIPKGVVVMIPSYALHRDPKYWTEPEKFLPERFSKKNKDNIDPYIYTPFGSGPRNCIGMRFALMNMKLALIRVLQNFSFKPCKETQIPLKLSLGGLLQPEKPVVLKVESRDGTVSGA
Summary of the method: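 Proluciferin-to-luciferin conversion by CYP3A4, NADPH-regenerated, 1 h RT; luminescence read as RLU. Ketoconazole as control.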

[15] = biological target: Nuclear receptor subfamily 1 group I member 2 (Homo sapiens) (UniProt O75469); assay: Human pregnane X receptor (PXR) small molecule agonists, qHTS assay (AID 1346982); details: PXR-Luc HepG2, CYP3A4 luciferase reporter, 24 h; series mostly up to 92.4 µM; also: nearly all actives have a fitted effect of over 35% in size; also: potency is read from the fitted curve at half-maximal effect
Nuclear receptor subfamily 1 group I member 2 (Homo sapiens), sequence (O75469 whole entry, looked up): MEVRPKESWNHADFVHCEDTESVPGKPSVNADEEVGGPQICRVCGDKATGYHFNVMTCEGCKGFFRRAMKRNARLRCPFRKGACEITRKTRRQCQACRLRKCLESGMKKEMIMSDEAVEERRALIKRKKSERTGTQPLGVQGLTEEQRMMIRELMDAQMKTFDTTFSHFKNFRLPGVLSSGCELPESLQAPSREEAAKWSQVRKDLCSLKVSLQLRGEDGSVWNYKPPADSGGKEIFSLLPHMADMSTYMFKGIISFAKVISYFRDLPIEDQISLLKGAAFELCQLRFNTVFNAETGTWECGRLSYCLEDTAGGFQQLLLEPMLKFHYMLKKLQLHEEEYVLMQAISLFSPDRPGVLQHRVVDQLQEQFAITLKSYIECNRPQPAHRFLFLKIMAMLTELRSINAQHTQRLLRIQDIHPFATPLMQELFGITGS
Summary of the method: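 Reporter HepG2 cells expressing PXR-Luc are cultured in charcoal-stripped FBS (5%), treated with compounds for 24 hr at 37 C, and assayed by ONE-Glo luminescence after 30 min at room temperature.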

[16] = biological target: Nuclear receptor subfamily 1 group I member 2 (Rattus norvegicus) (UniProt Q9R1A7); assay: Rat pregnane X receptor (rPXR) activation by small molecules, qHTS assay (AID 1346983); details: rPXR luciferase reporter cells, One-Glo luminescence, 24 h; hits give high values; also: nearly all actives have a fitted effect of over 20% in size
Nuclear receptor subfamily 1 group I member 2 (Rattus norvegicus), sequence (Q9R1A7 whole entry, looked up): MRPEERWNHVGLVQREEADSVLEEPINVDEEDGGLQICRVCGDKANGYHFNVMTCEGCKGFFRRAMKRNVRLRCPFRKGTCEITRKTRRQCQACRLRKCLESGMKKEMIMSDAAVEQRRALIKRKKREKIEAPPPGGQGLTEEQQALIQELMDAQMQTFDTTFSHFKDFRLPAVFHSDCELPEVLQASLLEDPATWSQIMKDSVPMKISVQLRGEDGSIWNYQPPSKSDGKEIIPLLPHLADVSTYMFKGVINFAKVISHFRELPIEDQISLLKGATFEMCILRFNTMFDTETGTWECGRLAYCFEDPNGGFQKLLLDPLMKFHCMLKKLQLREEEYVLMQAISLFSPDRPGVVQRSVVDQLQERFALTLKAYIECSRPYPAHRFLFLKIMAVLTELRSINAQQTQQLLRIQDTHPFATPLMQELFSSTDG
Summary of the method: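 Luminescent readout (One-Glo luciferase, 30 min room temperature) followed 24 hr compound treatment at 37 C of rPXR cells plated 2,000 per well and preincubated 5hr; qHTS format with compounds delivered in DMSO.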

[17] = biological target: Nuclear receptor subfamily 1 group I member 2 (Homo sapiens) (UniProt O75469); assay: CYP3A4 induction through human pregnane X receptor (PXR) by small molecules, qHTS assay (AID 1346984); details: DPX-2 HepG2 PXR, CYP3A4-luciferin luminescence, 24 h; series mostly up to 46.1 µM; also: nearly all actives have a fitted effect of over 40% in size
Summary of the method: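 Induction measured in HepG2-based DPX-2 cells co-expressing human PXR and a CYP3A4 promoter-driven luciferase. After a 24-hour compound exposure, cells received CYP3A4 luciferin substrate at 3uM final for 3 hours, and light output was then recorded.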

[18] = biological target: Nuclear receptor subfamily 1 group I member 2 (Homo sapiens) (UniProt O75469); assay: Human pregnane X receptor (PXR) activation by small molecules, qHTS assay (AID 1346985); details: DPX-2 HepG2 CYP3A4-luciferase, 24 h; series mostly up to 38.3 µM; also: nearly all actives have a fitted effect of over 40% in size
Summary of the method: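 DPX-2 cells (HepG2 co-transfected with a PXR response element and a CYP3A4-promoter luciferase construct) were seeded at 2,000 per well, rested 5 hr at 37C, then exposed to DMSO-dissolved compounds for 24 hr. Activation was read as luciferase luminescence.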
% is scaled to controls: 0 for no effect and ±100 for the full control effect.

CC(=O)CC(=O)OC(C)(C)C
inactive: outcome [1] | outcome [2] | outcome [3] | outcome [4] | outcome [5] | Potency [6] | outcome [7] | outcome [8] | Potency [9] | Potency [10] | Potency [11] | Potency [12] | Potency [13] | Potency [14]

CC1=C(O)C(=O)C(C)O1 (stereo not drawn)
active: Potency [12] 28.9 µM
inactive: outcome [1] | outcome [2] | outcome [3] | outcome [4] | outcome [5] | Potency [6] | outcome [7] | outcome [8] | Potency [15] | Potency [9] | Potency [11] | Potency [13] | Potency [14]

Fc1ccccc1
inactive: outcome [1] | outcome [2] | outcome [3] | outcome [4] | outcome [5] | Potency [6] | outcome [7] | outcome [8] | Potency [15] | Potency [9] | Potency [10] | Potency [11] | Potency [12] | Potency [13] | Potency [14]

NCCOCCN
inactive: outcome [1] | outcome [2] | outcome [3] | outcome [4] | outcome [5] | Potency [6] | outcome [7] | outcome [8] | Potency [15] | Potency [11] | Potency [13] | Potency [14]
active: Potency [10] 71 µM | Potency [12] 17.8 µM

c1ccc2c(CC3=NCCN3)cccc2c1
inactive: outcome [1] | outcome [2] | outcome [4] | outcome [5] | Potency [6] | outcome [7] | outcome [8] | Potency [15] | max activation [16] 14.1% | Potency [17] | Potency [18] | Potency [10] | Potency [11] | Potency [12] | Potency [13] | Potency [14]
active: Potency [9] 9.77 µM

CC(=O)O[C@@H]1CC2CCC1(C)C2(C)C (stereo partly drawn)
inactive: outcome [1] | outcome [2] | outcome [3] | outcome [5] | Potency [6] | outcome [7] | outcome [8] | max activation [16] -1.62% | Potency [17] | Potency [18] | Potency [9] | Potency [10] | Potency [11] | Potency [12] | Potency [13] | Potency [14]

C=CC(=O)CCCCC
inactive: outcome [1] | outcome [2] | outcome [4] | outcome [5] | Potency [6] | outcome [7] | outcome [8] | Potency [15] | Potency [9] | Potency [10] | Potency [11] | Potency [12] | Potency [13] | Potency [14]

Cc1ccc(C)c([N+](=O)[O-])c1
inactive: outcome [1] | outcome [2] | outcome [3] | outcome [4] | outcome [5] | Potency [6] | outcome [7] | outcome [8] | Potency [15] | Potency [9] | Potency [10] | Potency [11] | Potency [12] | Potency [13] | Potency [14]

CCC(C(=O)OCCN1CCOC(c2ccccc2)C1C)c1ccccc1 (stereo not drawn)
inactive: outcome [1] | outcome [2] | outcome [3] | outcome [4] | outcome [5] | Potency [6] | outcome [7] | outcome [8] | Potency [13]
active: Potency [15] 33.5 µM | Potency [9] 5.49 µM | Potency [10] 1.38 µM | Potency [11] 4.9 µM

O=C1CCCCO1
inactive: outcome [1] | outcome [2] | outcome [3] | outcome [5] | Potency [6] | outcome [7] | outcome [8] | Potency [15] | Potency [9] | Potency [10] | Potency [13] | Potency [14]

O=C(O)CONC(=O)c1ccccc1
inactive: outcome [1] | outcome [2] | outcome [3] | outcome [4] | outcome [5] | Potency [6] | outcome [7] | outcome [8] | Potency [15] | Potency [9] | Potency [10] | Potency [11] | Potency [13]

CC1(C)Oc2ccc(C#N)cc2[C@@H](N2CCCC2=O)[C@@H]1O
inactive: outcome [1] | outcome [2] | outcome [4] | outcome [5] | Potency [6] | outcome [7] | outcome [8] | Potency [15] | max activation [16] 0.645% | Potency [17] | Potency [18] | Potency [9] | Potency [10] | Potency [13] | Potency [14]

CO/N=C(/C(=O)N[C@@H]1C(=O)N2C(C(=O)[O-])=C(C[n+]3ccn4ncccc43)CS[C@H]12)c1nsc(N)n1
inactive: outcome [1] | outcome [2] | outcome [4] | outcome [5] | Potency [6] | outcome [7] | outcome [8] | Potency [15] | Potency [9] | Potency [10] | Potency [11] | Potency [13] | Potency [14]
active: Potency [12] 27.5 µM

C/C(CC(C)C)=N\O
inactive: outcome [1] | outcome [2] | outcome [3] | outcome [5] | Potency [6] | outcome [7] | outcome [8] | Potency [15] | Potency [9] | Potency [10] | Potency [11] | Potency [12] | Potency [13] | Potency [14]

Nc1nnnn1-c1ccccc1
inactive: outcome [1] | outcome [2] | outcome [3] | outcome [4] | outcome [5] | Potency [6] | outcome [7] | outcome [8] | Potency [15] | Potency [9] | Potency [10] | Potency [11] | Potency [13] | Potency [14]

C=CCSSCCC
inactive: outcome [1] | outcome [2] | outcome [3] | outcome [4] | outcome [5] | Potency [6] | outcome [7] | outcome [8] | Potency [15] | Potency [10] | Potency [11] | Potency [12] | Potency [13] | Potency [14]
active: Potency [9] 56.2 µM

CCC(=O)CC
inactive: outcome [1] | outcome [2] | outcome [3] | outcome [4] | outcome [5] | Potency [6] | outcome [7] | outcome [8] | Potency [15] | Potency [9] | Potency [10] | Potency [11] | Potency [13] | Potency [14]
